For 5 molecules, outcome and AC50 results are on record in PubChem BioAssay (EPA / NIEHS).

Active and inactive are the calls of the source. How the source made its calls: active means hit-call score of the fitted dose curve at least 0.9, where 1 is the maximum; inactive means score below 0.9.

One may read the AC50 as the concentration giving half of the maximal activity seen.

What all share (conditions): mRNA level, 48 h; actives raise or lower the signal
Read-out in assay [1]: Apoptosis regulator Bcl-2 (Homo sapiens) (UniProt P10415)
Briefly: LTEA_HepaRG_BCL2: Life Technologies and Expression Analysis (LTEA) Assay for Bcl-2 gene using HepaRG (AID 2283475).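 Further: BCL2 transcript by TaqMan qRT-PCR normalised to ACTB GAPDH and POLR2A.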 In short, it runs like this:
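Each chemical was tested in duplicate on HepaRG cultures held in serum-free induction medium for 48 h, highest concentration 100 uM with half-log dilutions. Transcript levels came from multiplexed qRT-PCR, normalised to housekeeping genes; activity was scored in either direction relative to DMSO.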

Read-out in assay [2]: Bcl-2 (BID) gene, BID (gene 637)
Briefly: LTEA_HepaRG_BID: Life Technologies and Expression Analysis (LTEA) Assay for Bcl-2 (BID) gene using HepaRG (AID 2283476). An outline of the steps: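 Assay used HepaRG hepatic cells treated 48 h in serum-free medium with half-log dilutions from 100 uM. Endpoint: BID mRNA, qRT-PCR, normalized to ACTB/GAPDH/POLR2A.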

Read-out in assay [3]: Caspase-3 (Homo sapiens) (UniProt P42574)
The assay can be described thus: LTEA_HepaRG_CASP3: Life Technologies and Expression Analysis (LTEA) Assay for cysteine-aspartic acid protease (CASP3) using HepaRG (AID 2283477). In short, it runs like this: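 Differentiated HepaRG cells, plated 48 h, were treated in duplicate in serum-free induction medium for 48 h with eight half-log concentrations up to 100 uM in 0.5% DMSO. CASP3 mRNA measured by qRT-PCR, normalized to ACTB, GAPDH, POLR2A.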

Read-out in assay [4]: Cytochrome P450 (CYP24A1), CYP24A1 (gene 1591)
The assay can be described thus: LTEA_HepaRG_CYP24A1: Life Technologies and Expression Analysis (LTEA) Assay for Cytochrome P450 (CYP24A1) using HepaRG (AID 2283478). In short, it runs like this:
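HepaRG cells plated 48 h, then exposed in duplicate in serum-free induction medium for 48 h to 8-point half-log series from 100 uM in 0.5% DMSO. CYP24A1 mRNA by Fluidigm qRT-PCR, normalized to ACTB, GAPDH, POLR2A; bidirectional fit versus DMSO.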

Read-out in assay [5]: Cytochrome P450 (CYP1A2), CYP1A2 (gene 1544)
The assay can be described thus: LTEA_HepaRG_CYP1A2: Life Technologies and Expression Analysis (LTEA) Assay for Cytochrome P450 (CYP1A2) using HepaRG (AID 2283479). In short, it runs like this: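 Differentiated human HepaRG cells in serum-free induction medium exposed 48 hours in duplicate to 8 half-log concentrations from 100 uM, 0.5% DMSO. CYP1A2 mRNA quantified by qRT-PCR, normalized to ACTB, GAPDH and POLR2A; bidirectional fitting versus DMSO.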

Read-out in assay [6]: cysteine-aspartic acid protease (CASP8), CASP8 (gene 841)
The assay can be described thus: LTEA_HepaRG_CASP8: Life Technologies and Expression Analysis (LTEA) Assay for cysteine-aspartic acid protease (CASP8) using HepaRG (AID 2283480). An outline of the steps: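 Concentration-response in duplicate up to 100 uM (half-log steps, 0.5% DMSO) on differentiated HepaRG cultures for 48 h. Expression change of CASP8 mRNA is determined by TaqMan qRT-PCR with housekeeping-gene normalization.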

Read-out in assay [7]: Cytochrome P450 2C19 (Homo sapiens) (UniProt P33261)
Briefly: LTEA_HepaRG_CYP2C19: Life Technologies and Expression Analysis (LTEA) Assay for CYP2C19 using HepaRG (AID 2283482). An outline of the steps: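 Differentiated HepaRG cells in serum-free induction medium exposed 48 h in duplicate, 8 concentrations from 100 uM by half-log steps in 0.5% DMSO. CYP2C19 mRNA measured by TaqMan qRT-PCR, normalized to ACTB, GAPDH, POLR2A. Bidirectional fit versus DMSO.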

Read-out in assay [8]: CYP2C8 (gene 1558)
Briefly: LTEA_HepaRG_CYP2C8: Life Technologies and Expression Analysis (LTEA) Assay for CYP2C8 using HepaRG (AID 2283483). An outline of the steps:
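This is a transcriptional endpoint in HepaRG cultures: 48 h exposure, highest concentration 100 uM. CYP2C8 mRNA is quantified by TaqMan qRT-PCR.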

Read-out in assay [9]: CYP2C9 (gene 1559)
Briefly: LTEA_HepaRG_CYP2C9: Life Technologies and Expression Analysis (LTEA) Assay for CYP2C9 using HepaRG (AID 2283484). In short, it runs like this:
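Eight-point concentration-response (highest 100 uM, half-log dilutions) in HepaRG cells for 48 h; CYP2C9 expression by qRT-PCR normalized to ACTB, GAPDH, POLR2A. Bidirectional fit, DMSO baseline.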

Read-out in assay [10]: CYP2E1 (gene 1571)
Briefly: LTEA_HepaRG_CYP2E1: Life Technologies and Expression Analysis (LTEA) Assay for CYP2E1 using HepaRG (AID 2283485). An outline of the steps: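 Assay uses 48 h exposure of HepaRG hepatic cells, eight concentrations to 100 uM. Expression of CYP2E1 is quantified by TaqMan qRT-PCR with ACTB, GAPDH and POLR2A normalization; curves fitted in both directions relative to vehicle.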

Read-out in assay [11]: Cytochrome P450 3A4 (Homo sapiens) (UniProt P08684)
Briefly: LTEA_HepaRG_CYP3A4: Life Technologies and Expression Analysis (LTEA) Assay for CYP3A4 using HepaRG (AID 2283487). In short, it runs like this: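 In a human hepatic line (HepaRG), duplicate wells were treated 48 h with up to 100 uM chemical in half-log dilutions. Endpoint: CYP3A4 mRNA induction or loss relative to 0.5% DMSO vehicle, by qRT-PCR.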

Read-out in assay [12]: DNA damage-inducible transcript 3 (DDIT3), DDIT3 (gene 1649)
Briefly: LTEA_HepaRG_DDIT3: Life Technologies and Expression Analysis (LTEA) Assay for DNA damage-inducible transcript 3 (DDIT3) using HepaRG (AID 2283488). An outline of the steps: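 Eight-point concentration-response (100 uM highest, half-log dilutions) in HepaRG, 48 h, duplicate wells. Endpoint: qRT-PCR mRNA, normalized (ACTB, GAPDH, POLR2A), bidirectional fitting with DMSO as baseline.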

Read-out in assay [13]: Pro-epidermal growth factor (Homo sapiens) (UniProt P01133)
Briefly: LTEA_HepaRG_EGF: Life Technologies and Expression Analysis (LTEA) Assay for Epidermal growth factor (EGF) using HepaRG (AID 2283489). In short, it runs like this:
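HepaRG cells (~100,000/well, 48 h pre-culture) exposed in duplicate for 48 h in serum-free induction medium to 8 half-log concentrations up to 100 uM in 0.5% DMSO. EGF mRNA by qRT-PCR, normalized to ACTB/GAPDH/POLR2A; bidirectional fit versus DMSO.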

Read-out in assay [14]: Early growth response protein 1 (EGR1) transcription factor, EGR1 (gene 1958)
The assay can be described thus: LTEA_HepaRG_EGR1: Life Technologies and Expression Analysis (LTEA) Assay for Early growth response protein 1 (EGR1) transcription factor using HepaRG (AID 2283490). In short, it runs like this:
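EGR1 expression change in human HepaRG after 48 h chemical exposure, assessed by housekeeping-normalized qRT-PCR; concentration-response up to 100 uM, fitted in both directions against DMSO controls.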

Read-out in assay [15]: Ezrin (EZR), EZR (gene 7430)
Briefly: LTEA_HepaRG_EZR: Life Technologies and Expression Analysis (LTEA) Assay for Ezrin (EZR) using HepaRG (AID 2283491). In short, it runs like this: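 Gain or loss of EZR mRNA is scored relative to 0.5% DMSO in human HepaRG cultures treated 48 h with test chemicals in duplicate, eight half-log concentrations from 100 uM.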

Read-out in assay [16]: CYP3A5 (gene 1577)
The assay can be described thus: LTEA_HepaRG_CYP3A5: Life Technologies and Expression Analysis (LTEA) Assay for CYP3A5 using HepaRG (AID 2283493). In short, it runs like this:
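Readout was CYP3A5 mRNA by qRT-PCR. HepaRG cultures were exposed for 48 h in serum-free induction medium to chemicals at up to 100 uM, and responses were fitted in both directions relative to DMSO vehicle.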

Read-out in assay [17]: Fatty Acid-Binding Protein 1 (FABP1), FABP1 (gene 2168)
Briefly: LTEA_HepaRG_FABP1: Life Technologies and Expression Analysis (LTEA) Assay for Fatty Acid-Binding Protein 1 (FABP1) using HepaRG (AID 2283494). An outline of the steps: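 Values reflect bidirectional concentration-response fitting of FABP1 mRNA change against 0.5% DMSO controls. Human HepaRG cultures received eight half-log doses (top 100 uM) for 48 h; expression quantified by TaqMan qRT-PCR with housekeeping-gene normalization.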

Read-out in assay [18]: Cytochrome P450 4A22 (Homo sapiens) (UniProt Q5TCH4)
The assay can be described thus: LTEA_HepaRG_CYP4A22: Life Technologies and Expression Analysis (LTEA) Assay for Cytochrome P450 4A22 (CYP4A22) using HepaRG (AID 2283495). In short, it runs like this: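 Differentiated HepaRG cells in serum-free induction medium exposed 48 h in duplicate to eight half-log concentrations up to 100 uM in 0.5% DMSO. CYP4A22 mRNA quantified by TaqMan qRT-PCR, normalized to ACTB, GAPDH and POLR2A; bidirectional fit versus DMSO.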

Read-out in assay [19]: Cytochrome P450 7A1 (Homo sapiens) (UniProt P22680)
Briefly: LTEA_HepaRG_CYP7A1: Life Technologies and Expression Analysis (LTEA) Assay for Cytochrome P450 7A1 (CYP7A1) using HepaRG (AID 2283496). An outline of the steps:
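Using 0.5% DMSO as vehicle and baseline, chemicals were tested in duplicate over an 8-point range from 100 uM on HepaRG cells for 48 h; qRT-PCR signals were normalised to ACTB, GAPDH and POLR2A.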

Read-out in assay [20]: Glutathione S-Transferase (GSTA2), GSTA2 (gene 2939)
The assay can be described thus: LTEA_HepaRG_GSTA2: Life Technologies and Expression Analysis (LTEA) Assay for Glutathione S-Transferase (GSTA2) using HepaRG (AID 2283497). An outline of the steps: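 Oxidative-stress marker GSTA2 is quantified by TaqMan qRT-PCR in HepaRG cultures treated 48 h across an eight-point range to 100 uM. Expression is normalized to endogenous controls and compared with 0.5% DMSO vehicle.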

Chain of Cytochrome P450 2C19 (Homo sapiens) (P33261 whole entry, looked up): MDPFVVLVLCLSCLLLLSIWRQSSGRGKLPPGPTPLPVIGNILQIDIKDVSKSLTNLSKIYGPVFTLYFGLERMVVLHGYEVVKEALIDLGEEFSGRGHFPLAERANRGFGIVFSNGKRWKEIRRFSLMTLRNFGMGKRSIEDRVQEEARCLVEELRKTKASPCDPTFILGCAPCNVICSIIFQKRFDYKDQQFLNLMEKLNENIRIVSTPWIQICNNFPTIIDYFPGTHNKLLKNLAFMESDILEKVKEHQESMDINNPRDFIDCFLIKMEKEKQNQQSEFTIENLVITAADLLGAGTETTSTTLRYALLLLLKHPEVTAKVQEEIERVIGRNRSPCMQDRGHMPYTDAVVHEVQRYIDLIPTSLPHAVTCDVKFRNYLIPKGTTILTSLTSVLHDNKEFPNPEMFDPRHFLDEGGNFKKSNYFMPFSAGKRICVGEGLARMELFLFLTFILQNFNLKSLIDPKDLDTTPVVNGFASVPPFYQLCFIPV
Chain of Caspase-3 (Homo sapiens) (P42574 whole entry, looked up): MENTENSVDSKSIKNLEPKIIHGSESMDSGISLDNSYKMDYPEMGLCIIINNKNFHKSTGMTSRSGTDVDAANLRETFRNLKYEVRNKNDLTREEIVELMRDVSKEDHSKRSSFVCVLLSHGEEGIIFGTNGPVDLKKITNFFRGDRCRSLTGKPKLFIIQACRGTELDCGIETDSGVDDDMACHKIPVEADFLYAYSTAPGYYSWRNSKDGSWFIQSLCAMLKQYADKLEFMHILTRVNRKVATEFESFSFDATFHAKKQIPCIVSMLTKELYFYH
Chain of Apoptosis regulator Bcl-2 (Homo sapiens) (P10415 whole entry, looked up): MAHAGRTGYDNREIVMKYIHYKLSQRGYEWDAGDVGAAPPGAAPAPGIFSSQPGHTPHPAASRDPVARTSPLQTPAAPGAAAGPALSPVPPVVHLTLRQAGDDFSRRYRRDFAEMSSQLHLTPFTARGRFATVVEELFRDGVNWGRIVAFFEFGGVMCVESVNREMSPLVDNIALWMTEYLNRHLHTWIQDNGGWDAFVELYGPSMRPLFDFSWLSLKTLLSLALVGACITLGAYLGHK
Chain of Cytochrome P450 3A4 (Homo sapiens) (P08684 whole entry, looked up): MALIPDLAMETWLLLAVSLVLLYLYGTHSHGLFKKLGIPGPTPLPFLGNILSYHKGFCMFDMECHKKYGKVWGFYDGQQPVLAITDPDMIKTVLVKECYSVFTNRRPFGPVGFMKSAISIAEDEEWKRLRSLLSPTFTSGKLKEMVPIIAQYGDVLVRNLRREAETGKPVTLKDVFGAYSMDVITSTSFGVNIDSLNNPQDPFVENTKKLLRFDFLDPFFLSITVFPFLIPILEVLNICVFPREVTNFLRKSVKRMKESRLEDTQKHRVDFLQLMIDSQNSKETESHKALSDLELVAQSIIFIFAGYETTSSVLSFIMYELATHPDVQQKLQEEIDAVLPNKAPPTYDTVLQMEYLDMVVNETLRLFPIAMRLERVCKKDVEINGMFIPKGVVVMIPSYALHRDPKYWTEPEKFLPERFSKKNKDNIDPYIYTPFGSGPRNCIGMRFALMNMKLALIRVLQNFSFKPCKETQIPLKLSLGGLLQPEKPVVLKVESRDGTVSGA

For the molecule `CC(=O)Nc1ccc(O)cc1`, the call in [1], in assay [2], in assay [3], in assay [4], in [5] and in assay [6] was inactive. Besides, the molecule was classed as inactive in assay [7], in [8], in [9], in assay [10], in assay [11] and in assay [12]. In addition, the call in assay [13], in assay [14], in assay [15], in [16], in [17] and in assay [18] was inactive. In addition, the outcome in assay [19] and in assay [20] was inactive.

`CCCCc1oc2ccccc2c1C(=O)c1cc(I)c(OCCN(CC)CC)c(I)c1`: the half-maximal activity concentration (AC50) is 59.5 µM (active) in [1]; 56.8 µM (active) in assay [12]; 61 µM (active) in [14]; 58.2 µM (active) in [15]; 69.9 µM (active) in assay [17]; 59 µM (active) in [20]. For the same molecule, the outcome in [2], in assay [3], in assay [6] and in assay [13] was inactive.

On to `CCCCCCCCCCCCOS(=O)(=O)O`, for which the AC50 in [1] is 86.9 µM (active); in assay [5] it was 71.2 µM (active); in assay [7] it was 82.1 µM (active); in assay [9], 79 µM (active); in assay [10] it was 92.9 µM (active); in assay [12] it was 71.9 µM (active). The AC50 in assay [17] is 87.6 µM (active). The molecule was classed as inactive in assay [2], in assay [3], in assay [4], in [13], in [14] and in assay [15]. Besides, the molecule was called inactive in assay [16].

In the case of `CS(=O)(=O)c1ccc([C@@H](CC2CCCC2)C(=O)Nc2cnccn2)cc1Cl`, the AC50 in assay [1] was 61.8 µM (active); in assay [12], 71.2 µM (active); in assay [14] it was 83.9 µM (active); in assay [17], 63.4 µM (active); in [20] it was 73.7 µM (active). The outcome in [2], in assay [3], in assay [6], in assay [13] and in [15] was inactive.

As to `O=C1NS(=O)(=O)c2ccccc21`, the molecule was classed as inactive in [1], in assay [2], in assay [3], in [4], in assay [5] and in [6]. Further, the molecule was classed as inactive in assay [7], in assay [8], in [9], in assay [10], in [11] and in [12]. Further, the call in [13], in assay [14], in [15], in [16], in [17] and in assay [18] was inactive. Further, the result in assay [19] and in [20] was inactive.
